# DRD3 antagonist: D3 dopamine receptor (human) antagonism; P35462; D3R cells, DiscoveRx beta-arrestin luminescence, antagonist mode; hits give low values; AID 652054; max response, negative = inhibition, %; 360,000 tested, 2.5% active; in the data active means max response below about -50%; inconclusive means no clear call, values can overlap the other calls; further: on the % scale 0 is the no-effect control and ±100 the full control effect
# Target sequence (P35462 whole entry, looked up): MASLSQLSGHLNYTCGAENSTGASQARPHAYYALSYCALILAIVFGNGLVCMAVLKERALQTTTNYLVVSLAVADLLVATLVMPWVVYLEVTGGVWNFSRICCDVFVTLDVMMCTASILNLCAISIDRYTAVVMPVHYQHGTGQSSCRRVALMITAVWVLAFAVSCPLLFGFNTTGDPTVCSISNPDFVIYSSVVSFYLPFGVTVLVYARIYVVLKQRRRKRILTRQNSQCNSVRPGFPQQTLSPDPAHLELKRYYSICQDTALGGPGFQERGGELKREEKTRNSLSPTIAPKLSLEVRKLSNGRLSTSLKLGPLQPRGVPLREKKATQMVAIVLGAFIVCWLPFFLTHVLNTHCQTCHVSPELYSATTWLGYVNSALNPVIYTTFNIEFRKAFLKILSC
#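 Cells expressing the human receptor were seeded at 1500 cells/well, incubated overnight at 37 degrees C in 5% CO2, then exposed to library compounds with dopamine controls for 90 minutes at 37 degrees C before luminescent detection.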
# Glioma ERSR ind: inducers of ER stress response in human glioma cells; 420,000 tested, 0.02% active; U87-MG GRP78 promoter luciferase reporter, 16 h; Potency, µM, inactives show top-dose activation, most hits filed as activators; AID 602332; further: potency means the concentration at half of the fitted maximal effect; series mostly up to about 76 µM; % of control where 0% means no effect; nearly all actives have a fitted effect of over 35% in size
#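 Stably transfected U87-MG human glioma cells carrying a GRP78-based luminescent sensor were seeded at 1000 cells/well, pin-dosed with compounds and incubated 16 h. Luciferase reagent was then added, and end-point luminescence was read after 10 min at room temperature.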
# DRD3 agonist: D3 dopamine receptor (human) agonism; P35462; D3R DiscoveRx beta-arrestin cells, luminescence, 90 min; max activation, %; 410,000 tested, 0.58% active; in the data active means max activation above about 30%; further: 0% is about no effect
#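 Agonist mode: compounds and dopamine controls were applied to plated cells for 90 min at 37 degrees C after an overnight attachment at 1500 cells/well. Luminescent read-out followed 30 - 60 minutes at room temperature with DiscoveRx detection reagent.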
# Nrf2 ARE act: activators of Nrf2 (ARE) signaling; AREc32 ARE-luciferase reporter (MCF7-derived line), luminescence, 24 h; AID 624171; Potency, µM (top dose mostly 46.1 µM), inactives show at the highest dose activation, most hits filed as activators; 410,000 tested, 0.31% active; further: potency means the concentration at half of the fitted maximal effect; % of control where 0% means no effect; nearly all actives have a fitted effect of over 65% in size
#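 Steps: seed AREc32_Fluc cells (1000/well, 5% FBS OPTI-MEM); incubate overnight at 37 deg C; add 23 nL compound; incubate 24 hr; add Steady-Glo; hold 30 min RT; read luminescence.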
# An asterisk follows results filed as active; ? = inconclusive; nt = no result shown. Most compounds without a hit are left out; they make up all but 3% or so of the library. Unless noted, the call rests on the fitted dose curve; in most records, active means well fitted curve in the direction sought with a large enough effect; inconclusive means small, poorly fitted or top-dose-only effect, or another doubt; inactive means no such curve, though single readings can be large; an effect the other way counts as inactive or inconclusive.
SMILES,DRD3 antagonist,Glioma ERSR ind,DRD3 agonist,Nrf2 ARE act
CCNC(=O)c1ccc(-n2c(-c3ccccc3)cc3c2CCCCC3)cc1,nt,-2%,0,?
COc1ccc(CCNc2ccncn2)cc1OC,26,-2%,31*,-1%
Cc1nn(C(C)(C)C)c(OC(=O)c2cccs2)c1Sc1ccccc1,-53*,-1%,-4,0%
O=C(CSc1nc2c([nH]c3ccccc32)c(=O)n1-c1cccc(Cl)c1)NCC1CCCO1 (configuration not stated),nt,0%,-6,0%
COc1cccc(-c2nc3cc4c(cc3cc2CN(C(=O)c2cc(C)nn2C)C2CC2)CCC4)c1OC,nt,-4%,nt,nt
CC(C)CN1Cc2ccccc2Oc2cc(Br)ccc2S1(=O)=O,-62*,-1%,5,0%
Cc1ccc(CNc2ncnc3sc(C(=O)N4CCC[C@H]4C(N)=O)c(C)c23)o1,nt,-6%,nt,nt
Cc1ccc(OCCCCN2CCCC(C)C2)c([N+](=O)[O-])c1 (configuration not stated),-80*,-5%,-18,0%
CN1C(=O)/C(=C/c2cc(N=Nc3ccccc3)ccc2O)SC1=S,-135*,0%,-1,6%
COc1cc(OC)c(OC)cc1CNC(=O)c1ccc(COc2ccccc2)cc1,4,-2%,31*,1%
O=C(Nc1ccccc1)NC(Cc1ccc(O)cc1)C(=O)O (configuration not stated),-65*,-3%,22,-1%
Cc1cc(-c2cccs2)c2c(n1)sc1c(=O)[nH]c(=O)[nH]c12,-84*,1%,-2,?
S=c1[nH]nc(-c2cc(-c3ccccc3)n[nH]2)n1/N=C/c1ccc(Cl)c(Cl)c1,-8,-1%,-4,3%
COc1ccccc1-c1n[nH]c(=S)o1,-82*,-3%,-11,0%
Cc1ccc(SCCOCCN2CC(C)OC(C)C2)cc1 (configuration not stated),-6,-4%,-17,0%
CN(C)c1ccc(/C=C/c2ccnc3ccccc23)cc1Br,nt,-1%,nt,nt
COc1ccc(C2Nc3ccccc3C(=O)N2Cc2ccccc2)cc1COc1ccc([N+](=O)[O-])cc1 (configuration not stated),nt,-3%,nt,nt
O=C/C(=C\Nc1ccc(S(=O)(=O)CCO)cc1)c1nc2cc(Cl)ccc2o1,-51*,-2%,-24,11%
CC1=C(C#N)C(c2ccccc2O)C(C#N)=C(C)N1,3,-6%,-2,2%
Cc1cccc(NS(=O)(=O)c2cccc(C(=O)NCC(c3ccco3)N3CCCCC3)c2)c1 (configuration not stated),-64*,-5%,-11,4%
O=C(Cn1c(-c2cccs2)cc2ccccc21)N1CCN(c2ccc(F)cc2)CC1,nt,-2%,7,0%
Cc1ccc(C(NC(=O)C2CCN(Cc3ccc(Oc4ccccc4)cc3)CC2)c2ccccn2)cc1 (configuration not stated),-83*,-4%,-12,0%
CC(C)(C)n1ncc2c(=O)n(Cc3cccc(C#N)c3)cnc21,nt,-1%,nt,nt
Cc1ccc(NC(=O)CSc2nnc(-c3ccccc3)n2C)cc1,nt,-5%,nt,nt
COc1ccc2[nH]c(=O)c(C(c3nnnn3C3CCCC3)N3CCN(Cc4ccc5c(c4)OCO5)CC3)cc2c1 (configuration not stated),-54*,-4%,-25,0%
SMILES,DRD3 antagonist,Glioma ERSR ind,DRD3 agonist,Nrf2 ARE act
CCO[C@H]1[C@H](NC(=O)c2cccnc2)c2ccccc2C12CCN(C(=O)c1ccoc1)CC2,nt,-2%,nt,nt
Nc1cc(=O)nc(SCC(=O)Nc2ccc(F)cc2)n1-c1ccccc1Cl,nt,-2%,14,9%
CN1C(=O)NC2(O)C(=O)c3ccccc3C12O (configuration not stated),-60*,-3%,9,0%
CCOc1ccc(NC(=S)Nc2ccc3nsnc3c2)cc1,-29,4%,-16,5%
Cc1nc2cc(NC(=O)[C@@H]3C[C@@H](Sc4ccccn4)CN3Cc3ccccc3F)ccc2s1,nt,-3%,nt,nt
C=C1C(=O)O[C@H]2C1CC[C@@](C)(O)C13C=CC(C)(C21)C1(C3)C(=O)O[C@@H]2C3C(C)=CCC3[C@](C)(O)C[C@H](OC(C)=O)C21 (some centres not stated),3,-6%,1,16µM*
Cc1onc(-c2c(Cl)cccc2Cl)c1C(=O)c1c[nH]c(C(=O)NCCCN2CCOCC2)c1,-54*,-2%,-1,0%
CC(C)(C)c1cc(NC(=O)c2ccc(OC3CCCC3)cc2)no1,9,0%,35*,0%
Cc1nc(NC(=O)c2cccs2)ccc1Br,1,5%,4,16µM*
CCN(CCC(=O)O)c1ccc(/C=C/c2ccnc3ccccc23)cc1,nt,2%,nt,nt
CCCCCCC(=O)O[C@@H]1CC[C@H]2[C@@H]3CCc4cc(O)ccc4[C@H]3CC[C@]12C,nt,7%,nt,nt
CC1(Br)C(Sc2ccccc2[N+](=O)[O-])=Nc2ccccc21 (configuration not stated),-51*,nt,-13,0%
Cc1scc(C(=O)Nn2cnnc2)c1-c1ccccc1,-55*,-4%,-13,0%
CC(C)c1nc(C(=O)N2CCOc3ccc(CN4CCN(c5ccccn5)CC4)cc3C2)cs1,nt,0%,nt,nt
CCCCOc1cccc(C2c3c(-c4cc(C)ccc4O)n[nH]c3C(=O)N2CCOC)c1 (configuration not stated),nt,-7%,42*,-4%
COc1ccc(C(C(=O)NC2CCCC2)n2c(C3CCN(C(C)=O)CC3)nc3ccccc32)cc1 (configuration not stated),-50*,nt,-8,nt
Cc1oc(=O)c(NC(=O)c2ccc(Cl)cc2)cc1C(=O)c1ccccc1,-80*,-13%,-8,?
Cc1ccc([C@@H]2CC=C(C(=O)O)[C@H](c3ccc(Cl)cc3)N2S(=O)(=O)c2ccccc2C)cc1,-61*,5%,-44,3%
CN(C)S(=O)(=O)c1cccc(NC(=S)Nc2cccc3cnccc23)c1,-59*,1%,-15,3%
Cc1ccc(CN2CC[C@H]3C=CCc4cccc(c43)C2)cc1,-123*,-4%,-71,0%
Cc1ccc2nc(SCC(=O)N3CCC4(CC3)CC4C(=O)Nc3ccc(F)c(F)c3)[nH]c2c1 (configuration not stated),nt,4%,nt,nt
Cn1nnc2c[n+](CC(=O)c3ccc4ccccc4c3)cc(Br)c21,-53*,0%,-12,?
Cn1cc(CN2CCC(n3nccc3NC(=O)CCCc3ccccc3)CC2)cn1,-4,-2%,0,0%
O=C(NCCN1CCOCC1)c1cc(-c2ccccc2)on1,3,?,-1,21%
COc1ccccc1-c1nc2c(c(SCc3cccc(Cl)c3)n1)Cc1c(CO)cnc(C)c1O2,nt,-2%,-1,0%
O=C1CSC(c2ccccc2F)N1CCN1CCCCC1 (configuration not stated),-86*,-2%,-6,-1%
COc1ccc(N=C2C(=O)N3c4c(cccc42)C(C)=CC3(C)C)cc1,-50*,-3%,-28,0%
CCC(C)NCCCCOc1cc(C)cc(C(C)C)c1 (configuration not stated),0,-5%,-12,3%
Cc1c(O)c(=O)n(-c2ccccc2)n1C,-57*,-4%,-68,0%

# Assay outcomes as filed in PubChem.
